Compound activity deposited in PubChem BioAssay by National Center for Advancing Translational Sciences (NCATS).
D3 ag: D3 dopamine receptor (human) agonism. D3R DiscoveRx beta-arrestin cells, luminescence, 90 min. AID 652048. hit rate 0.58% among 410,000. P35462. max activation, %; in the data active means max activation above about 30%
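Agonist mode: compounds and dopamine controls were applied to plated cells for 90 min at 37 degrees C after an overnight attachment at 1500 cells/well. Luminescent read-out followed 30 - 60 minutes at room temperature with DiscoveRx detection reagent.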
D1 PAM: human D1 dopamine receptor positive modulation; P21728; HEK293 TREx D1 cells, calcium flux, dopamine EC20 potentiation; potentiation, % at 10 µM; hit rate 0.036% among 360,000; in the data active means potentiation above about 30%
Target sequence (P21728 whole entry, looked up): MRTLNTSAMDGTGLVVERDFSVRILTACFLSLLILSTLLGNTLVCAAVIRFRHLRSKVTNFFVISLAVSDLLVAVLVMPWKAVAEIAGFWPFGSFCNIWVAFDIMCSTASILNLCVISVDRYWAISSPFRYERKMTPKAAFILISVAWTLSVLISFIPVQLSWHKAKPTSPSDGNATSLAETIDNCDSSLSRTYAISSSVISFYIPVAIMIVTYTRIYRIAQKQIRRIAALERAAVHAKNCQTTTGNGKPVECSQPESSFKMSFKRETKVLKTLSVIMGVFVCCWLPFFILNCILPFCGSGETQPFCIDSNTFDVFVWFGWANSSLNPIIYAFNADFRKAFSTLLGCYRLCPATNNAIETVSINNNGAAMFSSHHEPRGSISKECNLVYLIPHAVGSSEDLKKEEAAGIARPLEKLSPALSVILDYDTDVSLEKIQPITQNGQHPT
D1 antagonist: blocks dopamine activation of the human D1 receptor; activity change, negative = inhibition, % at 10 µM; hit rate 3.2% among 360,000; P21728; HEK293 TREx D1 cells, calcium flux, dopamine EC80; stronger effect = lower value; AID 504652; in the data active means activity change below about -30%
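Allosteric or orthosteric antagonism assessed as attenuation of the calcium response to EC80 dopamine, added 180 s after compound, in induced HEK293 Trex D1 cells loaded with no-wash calcium dye.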
D3 antag: antagonists of human D3 dopamine receptor. D3R cells, DiscoveRx beta-arrestin luminescence, antagonist mode; stronger effect = lower value. max response, negative = inhibition, %. hit rate 2.5% among 360,000. AID 652054; in the data active means max response below about -50%; inconclusive means no clear call, values can overlap the other calls
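Cells plated overnight at 1500 cells/well, then exposed to library compounds with dopamine controls for 90 minutes at 37 degrees C. DiscoveRx reagent added for 30–60 minutes at room temperature; luminescence read, quantitative HTS format.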
ERG-DNA inh: inhibitors of human ERG Ets domain-DNA interaction. P11308. fluorescence polarization, His-ERG Ets domain / labelled DNA. Potency, µM (doses to about 76.9 µM), actives largely listed as inhibitors. hit rate 0.028% among 370,000; active means well fitted inhibition curve with a large enough effect in the polarisation, with a control signal flat; inconclusive means small, poorly fitted or top-dose-only effect, or effect the other way, or a change in a side signal; inactive means no such curve, though single readings can be large or run the other way; the % refers to the polarisation;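 further: polarization taken with two DNA probes labelled with fluorescein and Texas red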
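His-tagged ERG Ets domain (1 uM in the protein solution; 300mM KCl, 50mM Tris-HCl, 1mM EDTA, 1mM DTT, pH 7.5) received compound, then a probe mix of 5 nM fluorescein-DNA and 100nM Texas-615-DNA. Fluorescence polarization was read for both dyes.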
D1 agonist: human D1 receptor agonism; HEK293 T-REx D1 cells, calcium flux, agonist mode; P21728; activation, % at 2 µM; hit rate 1% among 360,000; in the data active means activation above about 30%
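Tetracycline-induced HEK293 TREx D1 cells, force-coupled to calcium signalling, were dye-loaded with a no-wash calcium kit. Compound was pin-added after a 10 s baseline. Fluorescence was read kinetically at 1 cycle/s for 180 s, with calcium rises flagged as agonism.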
Numbers stand for hits. Hits are enriched below; roughly 6.1% of the tested compounds scored in any of these assays.

CCOC(=O)c1cccc(NC(=O)c2ccc(-n3cnnn3)cc2)c1 was read as D3 ag 74.3, D3 antag inactive and ERG-DNA inh inactive.
`CC1CCN(CCC(=O)Nc2ccc3c(c2)CCC3)CC1` gave D3 ag inactive, D1 PAM inactive, D1 antagonist inactive, D3 antag -58.6 and D1 agonist inactive.
Screening CCc1c(C)sc(NC(=O)c2ccoc2C)c1C(N)=O returned D3 ag inactive, D1 PAM inactive, D1 antagonist inactive, D3 antag inactive, ERG-DNA inh inactive and D1 agonist inactive.
Screening C=CCn1c(CCCNC(=O)C(C)(C)C)nc2ccccc21 returned D3 ag inactive, D1 PAM inactive, D1 antagonist inactive, D3 antag inactive, ERG-DNA inh inactive and D1 agonist inactive.
CC(C)C[C@@H]1COc2cccc(N(C)CCO)c2S(=O)(=O)N1 was read as D3 ag inactive and D3 antag inactive.
CCCc1cc(=O)oc2cc(C)c3c(-c4cccc(OC)c4)coc3c12 was read as D3 ag inactive, D1 PAM inactive, D1 antagonist inactive, ERG-DNA inh inactive and D1 agonist inactive.
`Cc1ccc2[nH]c3c(c2c1)CCc1cn[nH]c1-3` gave D3 ag inactive, D1 PAM inactive, D1 antagonist inactive, D3 antag inactive, ERG-DNA inh inactive and D1 agonist inactive.
N#C/C(=C\C1CC=CCC1)c1nc2ccccc2[nH]1 (stereo not given) was read as D3 ag inactive, D1 PAM inactive, D1 antagonist -35.1, D3 antag inactive, ERG-DNA inh inactive and D1 agonist inactive.
For COc1ccccc1C(=O)C1CCCN(Cc2ccc3c(c2)OCCO3)C1 (stereo not given) the results were D3 ag inactive, D1 PAM inactive, D1 antagonist inactive, D3 antag -50, ERG-DNA inh inactive and D1 agonist inactive.
COc1cc(SC)ccc1C(=O)OCC(=O)NCCC1=CCCCC1 was read as D3 ag inactive, D1 PAM inactive, D1 antagonist inactive, D3 antag inactive, ERG-DNA inh inactive and D1 agonist inactive.
For COc1ccc(OCCNC2CCCC2)cc1 the results were D3 ag inactive, D1 PAM inactive, D1 antagonist inactive, D3 antag inactive, ERG-DNA inh inactive and D1 agonist inactive.
For CN1CCN(S(=O)(=O)c2ccc(N(C)Cc3cccs3)nc2)CC1 the results were D3 ag inactive, D1 PAM inactive, D1 antagonist -38, D3 antag inactive, ERG-DNA inh inactive and D1 agonist inactive.
`COc1ccc(C(c2nnnn2-c2ccc3c(c2)OCCO3)N2CCN(C/C=C/c3ccccc3)CC2)cc1` (stereo not given) gave D3 ag inactive and D3 antag -75.7.
Screening CC1=C(C(=O)N(C)C)CC(CC(=O)NCc2cccs2)C(=O)N1Cc1ccc(F)cc1 (stereo not given) returned D3 ag inactive and D3 antag inactive.
O=C(COc1ccccc1)Nc1nc2c(s1)CCCC2 was read as D3 ag inactive, D1 PAM inactive, D1 antagonist inactive, D3 antag -77, ERG-DNA inh inactive and D1 agonist inactive.
Screening Cc1cccc(NC(=O)c2ccc(CN3CCN(Cc4ccccc4)CC3)cc2)c1 returned D3 ag inactive, D1 PAM inactive, D1 antagonist -37, D3 antag inactive, ERG-DNA inh inactive and D1 agonist inactive.
For CC(C)CCN1CCN=C1Nc1ccccc1 the results were D3 ag inactive, D1 PAM inactive, D1 antagonist inactive, D3 antag inactive, ERG-DNA inh inactive and D1 agonist inactive.
For O=C(Nc1nc(NC(=O)c2ccco2)n(-c2ccccc2)n1)c1ccccc1 the results were D3 ag 39, D1 PAM inactive, D1 antagonist inactive, D3 antag inactive and D1 agonist inactive.
`COc1cc(OC)c(C2CC(=O)N3CN(C)CSC3=C2C#N)cc1OC` (stereo not given) gave D3 ag inactive, D1 PAM inactive, D1 antagonist -38.3, D3 antag inactive, ERG-DNA inh inactive and D1 agonist inactive.
Screening CC(=O)c1c(N2CCN(CCO)CC2)nc(=S)n(-c2ccccc2)c1C returned D3 ag inactive, D1 PAM inactive, D1 antagonist inactive, D3 antag inactive, ERG-DNA inh inactive and D1 agonist inactive.
Screening Cc1snc(S(=O)(=O)/C(C#N)=N/Nc2ccc(C(F)(F)F)cc2)c1C#N returned D3 ag inactive, D1 PAM inactive, D1 antagonist inactive, D3 antag -91.2, ERG-DNA inh inactive and D1 agonist inactive.
For COCCNC(=O)CCCn1c(=O)c2cc(OC)c(OC)cc2n(CC(=O)c2cccc(OC)c2)c1=O the results were D3 ag inactive, D1 PAM inactive, D1 antagonist inactive, D3 antag inactive, ERG-DNA inh inactive and D1 agonist inactive.
Screening CCOc1ccc(NC(=O)C2CCCN(c3cnccn3)C2)cc1 (stereo not given) returned D3 ag inactive, D1 PAM inactive, D1 antagonist inactive, D3 antag inactive, ERG-DNA inh inactive and D1 agonist inactive.
Screening N#C/C(N=Nc1ccccc1O)=N\Nc1ccccc1O returned D3 ag inactive, D1 PAM inactive, D1 antagonist -59.4, D3 antag inactive, ERG-DNA inh inactive and D1 agonist 36.5.
Screening COc1ccc([C@H]2CC(=O)C=C(c3cccc4c3sc3ccccc34)C2)cc1OC returned D3 ag inactive, D1 PAM inactive, D1 antagonist -36, D3 antag inactive, ERG-DNA inh inactive and D1 agonist inactive.
`Cc1ccc(NC(=O)CN2C(=O)NC(C)(c3ccc(Cl)cc3)C2=O)cc1` (stereo not given) gave D3 ag inactive, D1 PAM inactive, D1 antagonist inactive, D3 antag inactive, ERG-DNA inh inactive and D1 agonist inactive.
Screening COCCn1c(SCC(=O)Nc2ccc(OC)cc2OC)nc2ccccc2c1=O returned D3 ag inactive, D1 PAM inactive, D1 antagonist inactive, D3 antag inactive, ERG-DNA inh inactive and D1 agonist inactive.
Screening CCOc1ccc(OCCOCCN2CCc3ccccc3C2)cc1 returned D3 ag inactive, D1 PAM inactive, D1 antagonist inactive, D3 antag -58, ERG-DNA inh inactive and D1 agonist inactive.
`COCc1ccc(CN2CCCC(C(=O)Nc3ccccc3-c3ccc(OC)cc3)C2)o1` (stereo not given) gave D3 ag inactive, D1 PAM inactive, D1 antagonist inactive, D3 antag inconclusive, ERG-DNA inh inactive and D1 agonist inactive.
